Calls of active or inactive are those of the source.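 How the source made its calls: active means inhibition at or above 50% at 10 µM; inactive means inhibition below 50%.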

The nature of this assay: inhibitors of Sendai virus-induced IRF3 signaling, primary screen, TLR/RLR signaling modifier project, cell-based, Sendai virus stimulus, luciferase, 10K MLSCN set (AID 602276).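 Further: firefly luciferase from ISG56 promoter only with Renilla not read in this screen; 0% = Sendai virus plus DMSO and 100% = medium plus DMSO without virus.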 The conditions noted are these: HEK293 RL24 IRF3 luciferase reporter, at 10 µM, active compounds read high.
On to `c1ccc(-n2ncc3c(N4CCCCC4)ncnc32)cc1`, for which the inhibition was 49.8% (inactive).
Take `CCCCn1cnc2c1c(=O)n(C)c(=O)n2C`: the inhibition was -11.6% (inactive).
As for `CCOC(=O)C1=C(C)Nc2nnnn2C1c1ccc(OC)c(Br)c1` (centres undefined), the inhibition is -20% (inactive).
Regarding `Cc1ccc(S(=O)(=O)Nc2nc3ccccc3nc2NCc2ccco2)cc1`, the inhibition is -21.6% (inactive).
As for `CCOC(=O)c1ccc2ncc(C(=O)OCC)c(NCCN(C)C)c2c1`, the figure is 10% (inactive); as for `N#Cc1c2n(c(=S)n(-c3ccccn3)c1=O)CCCCC2`, -7.7% (inactive).
Take `Cc1ccc2nc(-c3ccc4c(c3)OCCO4)cc(C(=O)O)c2c1`: the inhibition is -13.7% (inactive).
The same measure for `N#Cc1c(N)c(C(=O)c2ccccc2)n2c1CCCC2`: -3.25% (inactive); for `COCCn1c(COc2ccc(Cl)cc2)nnc1SCC(N)=O`: 18.2% (inactive).
In the case of `CC1Cc2ccccc2N1S(=O)(=O)c1cccc(C(=O)OCC(=O)NC2CCS(=O)(=O)C2)c1` (centres undefined), the inhibition was 20.6% (inactive).
The same measure for `C=CCn1c(SCC(=O)NC2CCCCC2)nnc1-c1sc(N)nc1C`: 16.9% (inactive); for `Cc1ccc(CSc2nc3c(c(=O)[nH]2)CCC3)cc1`: -0.266% (inactive).
For the molecule `Cc1nnc(NC(=O)c2ccco2)s1`, the inhibition was 3.15% (inactive).
Consider `CCN(CC)c1ccc2cc(NC(=O)CCC(=O)O)c(=O)oc2c1`, for which the inhibition was 50.8% (active).
The same measure for `CCCCC(=O)NCCc1ccc(S(N)(=O)=O)cc1`: 3.38% (inactive); for `COc1ccc(NC(=O)CN(c2cc(C)cc(C)c2)S(=O)(=O)c2c(C)noc2C)cc1OC`: 15.1% (inactive); for `COc1cccc(NC(=O)N[C@@H](Cc2ccccc2)C(=O)O)c1`: 6.12% (inactive).
Turning to `COc1cccc(C2=Nn3c(nnc3-c3ccccc3O)SC2)c1`, the inhibition is 6.36% (inactive).
As to `CC(=O)C1=C(C)Nc2ncnn2C1c1cccc(OCc2ccccc2)c1` (centres undefined), the inhibition was 11.8% (inactive).
The same measure for `O=C1C(C=NCCCn2ccnc2)=C(O)c2ccccc21`: 9.44% (inactive); for `CS(=O)(=O)NCC(c1cccnc1)N1CCN(c2ccc(F)cc2)CC1` (centres undefined): -3.05% (inactive); for `CN(C)c1nc(Oc2ccc(=O)n(C)n2)nc(N2CCOCC2)n1`: 16.8% (inactive).
Consider `O=C(Nc1ccc(N2CCOCC2)cc1)c1cc2ccccc2o1`, for which the inhibition is -72.9% (inactive).
Consider `Cn1nnnc1SCC(=O)NC1CCCCC1`, for which the inhibition is 5.19% (inactive).
The same measure for `CCn1nc(CC(=O)Nc2nnc(CC(=O)N3CCCCC3)s2)c2ccccc2c1=O`: 8.15% (inactive).
With `c1ccc(C(Cc2nc(-c3ccccn3)no2)c2ccccc2)cc1`, the inhibition is 20.3% (inactive).
The same measure for `COCCNC(=O)CCc1nc(-c2ccccc2)no1`: 18.6% (inactive); for `CC1(C)CC(=O)N(CC(=O)NCc2ccccc2)c2ccccc2S1(=O)=O`: 12.3% (inactive).
`CCN1C(=O)Cc2cc(S(=O)(=O)N3CCOCC3)ccc21`: the inhibition is 2.07% (inactive).
The same measure for `COc1cc2c(C#N)c(N3CCOCC3)nc(N)c2c(N)n1`: 15.2% (inactive); for `Cc1ccc(S(=O)(=O)N2CCCC2C(=O)OCc2nc3ccccc3s2)cc1` (centres undefined): 8.31% (inactive).
As for `COC(=O)CNC(=O)COC(=O)c1cc(Cl)cc(Cl)c1N`, the figure is -8.86% (inactive).
For `CCCCn1c(=O)[nH]c(=O)c2c1nc(-c1ccncc1)n2CCOC`, the inhibition was 0.301% (inactive).
In the case of `O=C(CCn1c(=O)oc2ccccc21)N1CCCCCC1`, the inhibition was -8.11% (inactive).
The same measure for `Cc1cc(C)n(-c2cc(N3CCOCC3)nc(-c3ccccc3)n2)n1`: 6.61% (inactive); for `CCOC(=O)C1=C(NC#N)OC(C)=C(C)C1c1ccc(O)cc1` (centres undefined): 20.5% (inactive).
As for `CCOc1cc(-c2nc(-c3ccccc3OC)no2)cc(OCC)c1OCC`, the figure is 11.5% (inactive).
For `COc1ccc(-n2nnnc2SCC(=O)N2CCOCC2)cc1`, the inhibition was 2.03% (inactive).
As for `COc1cc(NC(=O)C(C)Oc2ccccc2)c(C(=O)O)cc1OC` (centres undefined), the figure is 19% (inactive).

These data come from PubChem BioAssay.
